A selection: hits, their analogues and other compounds. The true share with any hit is near 0.97%.
PI4K2A inh = blocks human PI4K2A kinase activity; Q9BTU6; purified PI4K2A, ADP-Glo luminescence, 1 h; hits give low values; activity change, negative = inhibition, % at 76.9 µM; 420,000 compounds, 0.13% hits; in the data active = activity change below about -50%; inconclusive = mostly about -30% to -49%;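 also: -100% = wells without enzyme as full effect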
Target sequence (Q9BTU6 whole entry, looked up): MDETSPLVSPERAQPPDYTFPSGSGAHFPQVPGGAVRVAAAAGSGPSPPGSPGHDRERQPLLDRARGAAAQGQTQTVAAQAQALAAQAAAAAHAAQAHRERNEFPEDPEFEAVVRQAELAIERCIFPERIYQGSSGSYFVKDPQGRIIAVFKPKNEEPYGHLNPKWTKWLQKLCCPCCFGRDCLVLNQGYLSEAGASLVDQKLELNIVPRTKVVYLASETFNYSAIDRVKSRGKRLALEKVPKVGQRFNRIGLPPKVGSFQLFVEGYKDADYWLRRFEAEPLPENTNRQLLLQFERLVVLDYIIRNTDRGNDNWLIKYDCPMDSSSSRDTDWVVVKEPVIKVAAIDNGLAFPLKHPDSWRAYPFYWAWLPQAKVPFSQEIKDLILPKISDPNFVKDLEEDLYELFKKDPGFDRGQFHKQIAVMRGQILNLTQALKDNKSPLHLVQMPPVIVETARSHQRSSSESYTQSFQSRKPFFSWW
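PI4K2A activity was measured by ADP-Glo luminescence: enzyme (4 ug/mL stock) and phosphatidylinositol (1.2 mM stock) in Tris pH 7.5/MgCl2/EGTA/Triton X-100 buffer were reacted with ATP (300 microM stock) for one hour at ambient temperature.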
Eya2 inh = blocks the phosphatase activity of human Eya2; O00167; recombinant Eya2, OMFP fluorescence dephosphorylation (OMFP is methylfluorescein phosphate); Potency, µM (top dose mostly 76.9 µM), for the others: at the highest dose activity, negative = inhibition, hits mostly inhibitors; 330,000 compounds, 0.006% hits; active = well fitted inhibition curve with a large enough effect; inconclusive = small, poorly fitted or top-dose-only effect, or effect the other way; also: potency is read from the fitted curve at half-maximal effect
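Eya2 (0.2 uM) preincubated 10 min at ambient with compound, then OMFP substrate added at 50 uM; 10 min reaction in 50 mM HEPES pH 7.5, 50 mM NaCl, 5 uM MgCl2, 0.05% BSA, 1 mM DTT. Fluorescence read at Ex 485/Em 525 nm.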
Six1-Eya2 blk = inhibitors of human Six1/Eya2 interaction | AID 651725 | AlphaScreen GST-Six1/His-Eya2 binding, biochemical; hits give low values | Q15475+O00167 | activity change, % (test concentration not listed) | 360,000 compounds, 0.56% hits
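AlphaScreen luminescence read after one hour at 37 °C in darkness. Pin-transferred compounds met GST-Six1 and His-Eya2 protein (5X stock 250 nM/500 nM) plus glutathione donor and Ni-chelate acceptor beads (5X, 50 ug/mL).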
CCT modulator = changes cytosolic chaperonin activity | 360,000 compounds, 0.3% hits | purified chaperonin ATPase assay, HTRF ADP detection, 30 min | activity change, % (no concentration beside the values), hits read low; in the data active = activity change below about -30%
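Enzyme 40 or 20 nM (batch-dependent) in Tris pH 7.4/KCl/MgCl2/DTT; cpd 76 uM single point; ATP 10 uM; 30 min 37 °C; Transcreener ADP HTRF detection, 30 min RT; ratio 665/615.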
CtBP-E1A inh = blocks the CtBP interaction with E1A | AlphaScreen GST-E1A/His-CtBP binding, 1536-well; hits give low values | activity change, % (concentration not given with the values) | 340,000 compounds, 0.49% hits
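AlphaScreen with 125 nM GST-E1A and 125 nM His-CtBP (5X stocks) in Tris pH 8.0, 300 mM NaCl, BSA, Tween 20, TCEP. Compounds preincubated 2 h at 37 deg C, then glutathione donor/nickel acceptor beads added for 1 h at 37 deg C in dark.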
Numbers without * were called inactive; ? = inconclusive; nt = no result given; [ ] = remark or other dose. Rule as the data show it, unless noted: active = activity change below about -65%; inconclusive = mostly about -30% to -63%; inactive = weaker than that. Unless noted, % is scaled to controls: 0 for no effect and ±100 for the full control effect.

SMILES	PI4K2A inh	Eya2 inh	Six1-Eya2 blk	CCT modulator	CtBP-E1A inh
CNc1nc(NCc2ccc(N(C)C)cc2)c2sccc2n1	-3.3	nt	-66.9*	-2.6	?
CCOC(=O)c1cc(C)n(CC2CCC(C(=O)Nc3cc(OC)cc(OC)c3)CC2)c1C (configuration not stated)	3.2	nt	nt	nt	nt
CCOC(=O)CSc1nc2c(cnn2-c2ccc(F)cc2)c(=O)[nH]1	-25.6	13.4%	5.3	-0.1	3.5
Cn1nnc(NC(=S)NC(=O)c2ccc(-c3ccc(Br)cc3)o2)n1	-6.7	2.0%	-71.8*	-1.1	-69.5*
Cc1ccc(O)c2ncccc12	-3.3	nt	nt	nt	nt
CC(NC(=O)/C(C#N)=C/c1ccco1)c1ccccc1 (configuration not stated)	-0.5	9.4%	9.1	-9.3	6.6
N/C(=N\OC(=O)c1ccccc1Cl)c1ccccn1	-51.1*	-3.6%	4.7	-2.3	6.2
CCOc1ccc(NC(=S)c2ccc3ccccc3n2)cc1	3.9	-9.0%	-2.0	-30.0*	nt
CCN(CC)C(=O)CSc1nc(C)cc(-c2cccs2)c1C#N	-1.8	2.8%	-1.8	-34.0*	5.4
CC1=C(C(=O)OC(C)C)C2(O)C(=O)c3ccccc3C2(O)N1 (configuration not stated)	-22.1	-3.1%	1.2	0.3	-0.8
CSc1ccccc1NC(=O)Cn1ccsc1=N	-1.0	5.5%	2.1	-1.4	2.3
Cc1nc(-c2cccc(-c3noc(C)n3)c2)no1	-2.1	-10.7%	2.3	-43.7*	4.2
CCOC(=O)c1sc(N)c(C#N)c1CSc1nnc(C2CC2)n1N	-10.5	-18.0%	-3.0	-38.8*	18.9
CC12CCC(C(=O)N(CSC(=S)N/N=C\c3ccccc3O)C1=O)C2(C)C (configuration not stated)	4.1	11.2%	-89.4*	-1.3	-94.3*
Cc1sc2ncnc(N/N=C/c3ccccc3O)c2c1C	-1.8	-18.8%	-86.1*	0.6	-87.6*
COc1ccc(C(=O)O/N=C(\N)c2ccccn2)cc1	-89.7*	3.1%	-12.8	0.9	-4.8
CSc1nc(N)n2nc(C)cc2n1	-3.7	nt	-89.3*	0.2	-92.1*
Cc1cc(C)nc(N/N=C/c2sccc2C)n1	0.5	1.7%	4.9	0.3	2.4
CCN(CC)C(=O)c1[nH]cnc1C(=O)N[C@@H](CCCCNC(=O)OC(C)(C)C)C(=O)OC(C)(C)C	-2.3	9.5%	7.5	-30.8*	-5.1
CC(=O)CC/C=C(\C)CC/C=C(\C)CC/C=C(\C)CCC=C(C)C	-0.9	nt	nt	nt	nt
CC(C)Cn1c(-c2ccccc2Cl)nc2ccccc21	0.7	nt	nt	nt	nt
COC(=O)/C(=C1/Oc2ccc(C(C)(C)C)cc2S1)C(F)(F)F	10.7	0.4%	8.4	0.6	0.9
COc1cccc(NC(=O)c2nc(S(C)(=O)=O)ncc2Cl)c1	-1.2	1.9%	24.0	-0.8	-90.3*
COCCNC(=O)CN1C(=O)NC2(CCCc3cc(OC)ccc32)C1=O (configuration not stated)	-8.3	7.8%	3.3	-36.0*	1.2
COc1ccc(OCc2cccc(C(=O)O)c2)cc1	?	2.9%	-5.6	1.5	-6.5
SMILES	PI4K2A inh	Eya2 inh	Six1-Eya2 blk	CCT modulator	CtBP-E1A inh
COCCN(C(=O)CSc1nc2ccc(Cl)cc2[nH]1)c1c(N)n(Cc2ccccc2)c(=O)[nH]c1=O	-7.8	6.7%	-2.6	-3.1	-3.1
COc1ccc(-c2ccc(NC(=O)c3ccco3)cc2)nn1	-53.2*	-28.6%	-2.4	0.1	-6.2
CCc1ccc(OC(=O)/C=C/c2ccco2)cc1	-2.0	9.1%	21.6	-2.2	6.9
O=[N+]([O-])c1ccc(Cl)cc1C=NNc1ccccn1	7.8	nt	-4.2	1.7	6.0
O=C(c1cncc(Br)c1)N1CCN(c2ccc(N3CCOCC3)nn2)CC1	-5.5	26.3%	3.6	-37.4*	2.4
CCOC(=O)c1cnc(Nc2nc3ccccc3o2)nc1CN1CCN(C)CC1	-5.4	8.3%	-86.9*	0.8	-84.7*
CCCCCN1CCCCC(NC(=O)c2cccc(F)c2)C1=O (configuration not stated)	0.5	nt	nt	nt	nt
O=C(CSCc1ccc(Cl)cc1)N/N=C/c1ccc(OCC(=O)Nc2ccccc2)cc1	5.6	-6.5%	-9.2	-53.4*	-6.3
N/C(=N\OC(=O)c1ccc(Cl)c(Cl)c1)c1ccccn1	3.4	-3.2%	2.6	-2.0	6.1
CCOC(=O)[C@@]12CCC3=C1N(CCC3)C(=O)[C@H](CC(=O)NCc1ccccc1)C2	-3.7	nt	nt	nt	nt
CC(C)[C@@H]1CC[C@@H](C)CC1=O	2.5	nt	nt	nt	nt
CCC(C(=O)O)c1ccc(N2Cc3ccccc3C2=O)cc1 (configuration not stated)	-5.4	nt	nt	nt	nt
COc1ccc(C(=O)Nc2cccc(-c3nnc(-c4ccco4)o3)c2)cc1	3.5	-15.3%	?	1.3	?
CCOC(=O)C1=C(C)N[C@@]2(O)c3ccccc3C(=O)[C@@]12O	-11.2	-9.9%	2.5	-0.9	4.6
CCc1ccc(NC(=O)c2cnn(-c3c(C)cccc3C)c2C2CCN(C(=O)OC(C)(C)C)CC2)cc1	0.8	nt	nt	nt	nt
C/C(=N\NC(=O)c1cc(-c2cccc(OC(C)C)c2)nc2ccccc12)c1cccnc1	-0.3	-7.0%	-0.3	-0.5	0.1
COc1ccc(Nc2ccc(S(=O)(=O)N3CCCCC3)cc2[N+](=O)[O-])cc1OC	0.6	1.9%	?	-2.6	?
CCOC(=O)N1CCN(C(=O)CNC(=O)c2ccc(Br)o2)CC1	-1.1	3.7%	20.6	-53.4*	0.0
CC(C)N(C(=O)Cn1c(-c2ccccc2Cl)nc2ccccc21)c1ccccc1	0.9	-2.7%	5.9	-54.9*	-15.0
CCC(=O)N1CCc2cc(S(=O)(=O)CCC(=O)N3CCN(c4cccc(C)c4)C(C)C3)ccc21 (configuration not stated)	1.0	nt	nt	nt	nt
O=C(CSc1n[nH]c(-c2ccccn2)n1)Nc1ccccc1F	-12.0	0.7%	-92.4*	-3.0	1.0
O=c1[nH]c(CCl)nc2cc(-c3ccc(F)cc3)sc12	?	12.6%	6.6	-39.5*	11.1
O=[N+]([O-])c1cc(F)c2cccnc2c1O	?	17.6%	-87.9*	0.6	nt
CN(C)c1ccc(N=Nc2nccs2)cc1	?	nt	-82.7*	-2.8	?
O=[N+]([O-])c1ccc(Nc2ccccc2)c2nonc12	-8.0	-4.4%	-13.2	-2.2	nt
O=[N+]([O-])c1cc(Cl)ccc1Sc1cccc2cccnc12	-0.7	-2.7%	?	-0.2	7.1
COc1ccc(-c2cc(=O)c3ccccc3o2)cc1	-0.3	0.0%	1.7	-45.8*	0.8
O=[N+]([O-])c1cc(/C=N/N/C(=N/c2ccccn2)c2ccccn2)ccc1O	-7.4	3.1%	-86.0*	-2.8	?
COc1cc(/C=C(\C#N)c2nc3ccc(C)cc3[nH]2)cc([N+](=O)[O-])c1O	-3.8	4.2%	-72.8*	1.5	-74.6*
Cc1ccc(S(=O)(=O)Nc2ccc3c(c2)C(=O)N([C@H](C)CO)C[C@H](C)[C@@H](CN(C)C(=O)NC2CCCCC2)OCCCC[C@@H](C)O3)cc1	-6.7	nt	5.3	-2.5	5.0

Compound activity from PubChem.
